Assay outcomes deposited in PubChem by National Center for Advancing Translational Sciences (NCATS).
Only some compounds are listed: those with a hit (about 3.7% of all), similar ones and a draw of the others.
ClpP mod – qHTS Assay for Activators of ClpP. purified B. subtilis ClpP, FRET peptide cleavage, 20 min. Potency, µM (titrated, usually from 57.5 µM), for the others: top-dose activity change, negative = active. 1.9% of 340,000 active. AID 651965, 2013; active = well fitted falling curve with a large enough effect; inconclusive = small, poorly fitted or top-dose-only effect; inactive = no such curve, though single readings can be large or run the other way; note: potency is the fitted concentration of half-maximal effect; the source files actives as falling curves though it sought activators and does not explain the sign; nearly all actives have a fitted effect of over 65% in size
Target sequence (P80244 whole entry, looked up): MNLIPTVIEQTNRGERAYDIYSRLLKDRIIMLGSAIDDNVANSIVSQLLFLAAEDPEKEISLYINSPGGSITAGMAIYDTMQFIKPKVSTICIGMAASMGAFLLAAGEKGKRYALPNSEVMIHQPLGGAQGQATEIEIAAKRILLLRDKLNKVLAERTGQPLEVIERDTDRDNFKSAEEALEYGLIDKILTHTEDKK
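ClpP 10 microg/mL final, pH 8 Tris/KCl buffer with BSA, glycerol, Tween-20; compound pinned in; FRET-FV substrate; RT 20 min; Ex320/Em430; ΔFRET vs ADEP 5.8 microM, DMSO, no enzyme.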
Nrf2 block – Nrf2 qHTS screen for inhibitors; A549 ARE-Fluc reporter, luciferase luminescence, 18-24 h; Potency, µM (doses to about 46 µM), for the others: at the highest dose activity change, negative = inhibition, usual class: inhibitors; 2.1% of 360,000 active; AID 504444, 2011; note: potency is the fitted concentration of half-maximal effect; % is set by controls: 0 for no effect and ±100 for the full control effect; nearly all actives have a fitted effect of over 60% in size
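A549 ARE_Fluc cells (5000/well, 5% FBS OPTI-MEM) pre-incubated 2 h, then treated with compounds 18-24 h at 37C/5% CO2 in concentration-response. CellTiter-Fluor viability read first; BugLite luciferase luminescence after 15 min at room temperature gives Nrf2 activity.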
A549 tox – Nrf2 qHTS screen for inhibitors: counterscreen for cytotoxicity; A549 ARE-Fluc cells, CellTiter-Fluor viability, 18-24 h; Potency, µM (doses to about 46 µM), for inactives: top-dose activity change, negative = cytotoxicity, most hits filed as inhibitors; 0.16% of 390,000 active; note: potency is the fitted concentration of half-maximal effect; % is set by controls: 0 for no effect and ±100 for the full control effect
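Cytotoxicity counterscreen: CellTiter-Fluor fluorescence was measured in A549 ARE_Fluc cells after 18-24 h of compound exposure in a concentration series. The subsequent BugLite luminescent read reports ARE-luciferase activity.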
miR-21 reporter – qHTS Assay for Modulators of miRNAs and/orActivators of miR-21; Potency, µM (series often up to 38.3 µM), without a hit: at the highest dose activity change, positive = activation, hits mostly activators; HeLa miR-21 FLuc reporter, luciferase, 48 h; 340,000 tested, under 10 active;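 note: % of control where 0% means no effect; miR-21 action dims this reporter so a rising signal means less miR-21 action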
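HeLa miR-21-FLuc reporter line, endogenous miR-21; 2000 cells/well in DMEM/10% FBS; compound titration up to ~40uM final, 48 h, 37 degree Celsius; luciferase detection reagent, 15 min lysis, CCD luminescence.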
p53 reactivator – qHTS assay for re-activators of p53 using a Luc reporter. H1299 p53-A138V BP100-luciferase reporter, luminescence, 24 h. Potency, µM (highest dose often 92.2 µM), inactives show at the top dose activity change, positive = activation, actives largely listed as activators. 0.063% of 320,000 active. AID 504706, 2011; note: potency is the fitted concentration of half-maximal effect; % of control where 0% means no effect; nearly all actives have a fitted effect of over 45% in size
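p53-null H1299 cells stably carrying temperature-sensitive p53-A138V and a BP100-luciferase reporter were pinned with compounds (4-point, 1:5 series) and held 24 hrs at 37 deg C. Luminescence was read 10 min after detection reagent.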
Nrf2 ARE act – qHTS of Nrf2 Activators. AREc32 ARE-luciferase reporter (MCF7-derived line), luminescence, 24 h. Potency, µM (titrated, usually from 46.1 µM), for the others: at the highest dose activation, hits mostly activators. 0.31% of 410,000 active; note: potency is the fitted concentration of half-maximal effect; % of control where 0% means no effect; nearly all actives have a fitted effect of over 65% in size
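Nrf2 activation is followed as ARE-luciferase induction in the AREc32 line after one day of compound treatment; luminescence is read with Steady-Glo.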
* hit, by the source's call; ? = inconclusive; . = not tested or not shown; [ ] = another dose, or the depositor's remark. Unless noted, calls come from the whole dose curve; as a rule, active = well fitted curve in the direction sought with a large enough effect; inconclusive = small, poorly fitted or top-dose-only effect, or another doubt; inactive = no such curve, though single readings can be large; an effect the other way counts as inactive or inconclusive.

SMILES	ClpP mod	Nrf2 block	A549 tox	miR-21 reporter	p53 reactivator	Nrf2 ARE act
COC(=O)Nc1ccc(S(=O)(=O)N2CCC(C(=O)N(C)C3CCCCC3)CC2)cc1	12.6µM*	-11.2%	-14.1%	1.7%	-1.1%	0.3%
CCOC(=O)c1cccc(NC(=O)c2ccc(NC(=O)C3CCCO3)cc2)c1 (stereo not given)	.	11.6µM*	-28.9%	1.7%	8.8%	0.5%
Cc1nn(Cc2cccc(F)c2)c(C)c1NC(=O)c1ccc(COc2ccccc2Cl)cc1	1.4%	10.3µM*	?	?	1.5%	-0.2%
CCn1c(=O)c2cc(C(=O)NCCOC)sc2c2ccccc21	.	20.6µM*	4.0%	0.7%	-1.0%	-0.1%
Cc1[nH]n2c(=O)cc(C(C)(C)C)nc2c1-c1ccccc1	2.8%	7.31µM*	-24.4%	24.2%	18.2%	-0.9%
N#Cc1nc(-c2cccs2)oc1NCC1CCCO1 (stereo not given)	24.4%	9.8%	2.7%	-20.9%	19.1%	2.8%
CCOC(=O)c1ccc(NC(=O)C2CCCO2)cc1 (stereo not given)	1.1%	27.4%	-5.9%	-48.3%	?	-0.2%
CCCC(CCC)C(=O)Nc1cc(-c2cn3cccnc3n2)ccc1OC	?	.	7.0%	-2.1%	.	1.2%
Cc1cc(F)ccc1S(=O)(=O)Nc1ccccc1C(=O)NCc1ccccn1	.	1.8%	3.0%	1.8%	-2.8%	-1.0%
Cc1cc(C(=O)CSc2ncnc3ccccc23)c(C)n1C1CC1	-0.1%	-16.0%	-0.3%	.	?	4.9%
OCCCNc1ncnc2sc(-c3ccccc3)cc12	.	?	0.9%	-12.6%	-1.1%	13.2%
CC(=O)N(Cc1ccc(F)cc1)C1=C(NCc2ccccc2)C(=O)c2ccccc2C1=O	-3.8%	6.31µM*	10µM*	?	-14.4%	-2.5%
Cn1c(=N)n(CC(O)c2cccc3ccccc23)c2ccccc21 (stereo not given)	8.91µM*	.	?	19.1%	?	8.2%
CN(C)c1ccc(/C=C/c2nc3ccccc3s2)c(Cl)c1	0.4%	.	.	.	.	.
CC12CCC(=O)C=C1CCC1C2CCC2(C)C1CC[C@]2(O)C(=O)CO (stereo not given in full)	0.2%	?	-18.1%	-14.1%	9.1%	-0.3%
COC(=O)c1nc(NC(=O)c2ccccc2Cl)n[nH]1	1.7%	25.9µM*	-1.6%	3.9%	-0.1%	-0.7%
c1nc(NCCc2cnc[nH]2)c2ccc(-c3ccc4c(c3)OCO4)cc2n1	.	11.3%	17.7%	.	.	.
Cc1nc(NCc2ccco2)c2oc3ccccc3c2n1	14.1µM*	-23.3%	-2.2%	10.6%	-10.6%	11.3%
CC(C)(C)NC(=O)Nc1ccc2nccnc2c1	20µM*	20.1%	-4.3%	-29.5%	?	3.1%
CCOC(=O)Cc1csc(NC(=O)/C=C\c2ccccc2Cl)n1	.	25.9µM*	-16.1%	-2.6%	4.1%	?
COCC(=O)Nc1nc2n(n1)C(c1ccccc1)CC(c1ccc(OC)cc1)N2 (stereo not given)	25.1µM*	.	?	-11.8%	-10.8%	0.1%
C=CCn1c(=NC(=O)c2ccc(S(=O)(=O)N3CCc4ccccc4C3)cc2)sc2cc(S(N)(=O)=O)ccc21	-2.1%	?	-2.1%	-3.1%	-26.6%	-1.9%
CCOC(=O)Cc1csc(NC(=O)c2csc3c2CCCC3)n1	-1.5%	18.4µM*	-0.5%	25.3%	13.8%	0.1%
Cc1ccc(NC(=O)c2cccn2-c2nnc(N3CCCCC3)s2)cc1Cl	?	-14.0%	-5.7%	-15.8%	.	6.4%
COc1ccc(CNC(=O)c2cc3cccc4c3n2CC(C)S4)cc1OC (stereo not given)	31.6µM*	?	-0.2%	5.9%	.	2.8%
SMILES	ClpP mod	Nrf2 block	A549 tox	miR-21 reporter	p53 reactivator	Nrf2 ARE act
O=C(NCc1ccccc1Cl)c1ccc(NC(=O)N2CCSc3ncccc32)cc1	28.2µM*	-11.1%	0.1%	0.6%	.	0.2%
COc1cc2nc(SCc3cccc(Cl)c3)n3nc(CCn4nc(C)cc4C)nc3c2cc1OC	-0.4%	-1.0%	16.8%	-9.4%	.	-0.4%
CCC(C(=O)OCc1cc(=O)n2nc(C)sc2n1)c1ccccc1 (stereo not given)	-3.2%	-21.0%	11.9%	-10.7%	.	0.7%
Cc1nnc(NCc2ccco2)c2ccccc12	25.1µM*	-8.9%	-0.2%	-12.4%	-7.0%	7.3%
COc1ccccc1CNC(=O)c1cc2cccc3c2n1CCS3	?	?	-3.6%	16.6%	.	5.9%
Cc1nc(Nc2ccncc2)c2oc3ccccc3c2n1	14.1µM*	-22.0%	-7.4%	23.1%	-2.1%	10.9%
CCCOc1ccc(C(=O)Nc2nc(C)c(Cc3ccc4c(c3)OCO4)s2)cc1	4.3%	?	-24.6%	-31.3%	?	-2.3%
COc1ccc(CCNC(=O)c2[nH]c(C)c(C(C)=O)c2C)cc1	35.5µM*	.	-4.1%	2.5%	-8.4%	0.2%
O=C(Nc1cc(S(=O)(=O)Nc2ccccc2Cl)ccc1O)c1cc2c(s1)CCCC2	-1.8%	6.5%	1.3%	-2.1%	3.0%	-0.1%
O=C(C1CCCO1)N1CCN(S(=O)(=O)c2cc(C(F)(F)F)ccc2Cl)CC1 (stereo not given)	1.5%	17.1%	1.5%	.	-0.3%	-0.8%
Cc1cc(C)c2oc(-c3cc(NC(=O)Cc4ccccc4)ccc3Cl)nc2c1	4.4%	-2.2%	6.5%	-10.3%	.	-0.4%
CC12CCC(=O)C=C1C(O)CC1C2CCC2(C)C1CCC2(O)C(=O)CO (stereo not given)	.	-15.7%	-4.0%	.	.	-0.1%
CCOC(=O)C1=C(CN(CC)Cc2ccccc2)NC(=O)NC1c1ccc(Cl)cc1 (stereo not given)	-1.6%	?	-9.8%	24.7%	.	-1.1%
CCOC(=O)C1CCN(c2nc3c(S(=O)(=O)c4ccc(Br)cc4)nnn3c3ccsc23)CC1	14.1µM*	14.0%	0.9%	-1.5%	.	0.3%
c1ccc(CNc2ncnc3c2oc2ccccc23)nc1	-19.0%	?	11.6%	-58.7%	?	5.2%
COc1cc(C2CC(=O)Nc3c2c(=O)[nH]c2nc4ccccc4n32)ccc1O (stereo not given)	-27.1%	-7.7%	-6.9%	-1.9%	.	-0.9%
COc1ccc(-c2[nH]c(-c3ccc(O)cc3)nc2-c2ccccc2)cc1	7.94µM*	9.0%	-3.6%	2.4%	.	-3.3%
